Assay outcomes from PubChem BioAssay.
The sample as a whole holds a higher share of hits than the screen did.
Tg IFNy HTS: T. gondii growth inhibition with IFN-gamma, primary screen, cell-based; Toxoplasma gondii growth in IFN-gamma-treated host cells; active compounds read low; activity change, negative = inhibition, % (no concentration beside the values); hit rate 3.8% among 69,000; AID 1259416, 2018; in the data active = activity change below about -70%, passing the limit was not always enough;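 also: host cells are HeLa cells infected with Toxoplasma gondii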
A number is an active result; – = inactive; ! = repeats disagree.

SMILES | Tg IFNy HTS
COc1ccc(C(=O)O/N=C2/C(=O)N(C)c3ccccc32)cc1 | -100
CC1=C(C(=O)N(C)Cc2n[nH]c3c2CCCCC3)C(C)NC(=O)N1 (centres undefined) | –
CN(C)S(=O)(=O)c1ccc2c(c1)cc(C(=O)NC1CCCCCCC1)n2Cc1ccncc1 | -74.1
O=c1c2ccccc2oc2ccccc12 | –
COc1ccc(S(=O)(=O)N2CCc3nc(-c4cccc(OC)c4)sc3C2)cc1 | –
CC(C)ON([C@@H](C(=O)NO)C(C)C)S(=O)(=O)c1ccc(-c2ccccc2)cc1 | -75
O=CNC1CCCc2c1[nH]c1ccc(Cl)cc21 (centres undefined) | -81.1
COc1ccc(C(=O)NCCc2csc(-c3cccc(F)c3)n2)c(OC)c1 | -81
Cc1cccc(-c2nnc(-c3nc(NCCc4c(C)noc4C)c4ccccc4n3)o2)c1 | –
CCOCCCNC(=O)c1nc(-c2cccc(F)c2)n2c1CCCCC2 | –
CCCN1C(=O)CCc2cc(NC(=O)c3ccc(C(C)C)cc3)ccc21 | -106
O=S(=O)(Nc1ccccc1N1CCOCC1)c1cc(Cl)sc1Cl | -85
CC(C)NC(=O)c1cc(C2CN(C(=O)c3n[nH]c4c3CCCC4)CCO2)nc2ccccc12 (centres undefined) | –
Cn1c(Cc2nc(-c3cnccn3)no2)nnc1SCC(=O)c1ccc(Cl)cc1 | –
Cc1ccc2c(c1)C(=O)CC1(CCN(CC(=O)Nc3nc4c(s3)CCCC4)CC1)O2 | –
O=S(=O)(N1CCCCCC1)N1CC[C@@H](c2ccc3c(c2)OCO3)[C@H](O)C1 | –
Cc1ccc(Nc2nc(C(=O)NC3CCCCCC3)nc3ccccc23)cc1 | -75
COc1ccccc1N1CCN(Cc2cnn3cccnc23)C(C)C1=O (centres undefined) | –
Cn1ccnc1CN1CCCC2(CCCN2S(C)(=O)=O)C1 (centres undefined) | –
COc1cc(Nc2ncc(F)c(Nc3ccc4c(n3)N(COP(=O)(O)O)C(=O)C(C)(C)O4)n2)cc(OC)c1OC | -74
CN1C(=O)c2cc(NC(=O)NCc3ccccc3)ccc2OC[C@@H]2O[C@H](CC(=O)NCC3CCCCC3)CC[C@@H]21 | -87
CS(=O)(=O)N1CCC2O[C@H](COCC(=O)N3CCCC3)CCC21 (some centres undefined) | –
COC(=O)c1sc(SC)c(S(=O)(=O)c2ccc(Cl)cc2)c1C | –
Cc1ccccc1-c1ccc2c(c1)O[C@H](CN(C)C(=O)Nc1ccc(C(F)(F)F)cc1)[C@H](C)CN([C@H](C)CO)S2(=O)=O | –
CC(=O)OCC(=O)[C@H]1CCC2C3CCC4=CC(=O)CC[C@]4(C)C3CC[C@@]21C (some centres undefined) | –
SMILES | Tg IFNy HTS
Cc1nc(-c2ccc(F)cc2)sc1CCNC(=O)c1ccc(C(F)(F)F)cc1 | –
c1cncc(OCC2CN(Cc3ccco3)Cc3ccnn3C2)c1 (centres undefined) | –
Cc1ccc(CN2CCOCC3(CCN(Cc4nccn4C)C3)C2)s1 (centres undefined) | –
Cc1nc2ccccc2c(=O)n1CC(=O)Nc1cnn(Cc2ccccc2F)c1 | –
Cc1ccc(C2c3[nH]c4ccccc4c3CCN2C(=O)Cc2cccs2)cc1 (centres undefined) | -125
COc1ccc(Cl)cc1C(=O)NCCc1sc(-c2ccc(F)cc2)nc1C | -102
Cc1ccc(CN2CCN(Cc3cnc(C)[nH]3)CC2=O)cc1 | –
CCC(=O)c1cn(S(=O)(=O)c2ccc(C)cc2)c2ccccc12 | -101
CC(C)COC(=O)N1C[C@@H]2CN(C(=O)C3CC3)C[C@]2(C(=O)O)C1 | –
Clc1ccc(Nc2nc(Nc3ccc(Cl)cc3)nc(Oc3ccccc3)n2)cc1 | -100.2
Cc1cc(F)c(Nc2ncnc3cc(OCc4ccccc4)ccc23)cc1O | -77
COc1cccc(C(=O)N2CCn3nnc(COc4ccccn4)c3C2)c1 | –
Cc1ccccc1OCC(=O)NCCc1csc(-c2ccc(Cl)cc2)n1 | –
C[C@H]1CN([C@@H](C)CO)S(=O)(=O)c2ccc(C#CC3(O)CCCC3)cc2O[C@H]1CN(C)C(=O)Nc1cccc(F)c1 | –
COc1cc2ncnc(Nc3cccc(O)c3)c2cc1OC | –
CCc1ccccc1NC(=O)c1nc(Nc2ccccc2)c2ccccc2n1 | –
O=C(CCc1ccccc1)Nc1ccc(Cl)cn1 | –
Cn1ccnc1-c1cnc(NCc2ccccn2)nc1-c1ccco1 | –
COc1cc(NC(=O)Nc2ccc(OC(F)(F)F)cc2)cc(C(F)(F)F)c1 | -95.9
CN1Cc2c(C(=O)Nc3cccc(Cl)c3)ncn2-c2ccccc2S1(=O)=O | –
CCOC(=O)c1c(NC(=O)CSc2nc(C)cc(C)n2)sc(C(C)=O)c1C | –
Cc1ccc2c(c1C)-n1cccc1C1(CCN(C(=O)CC3CCCC3)CC1)N2 | -88
c1ccc(-c2cn[nH]c2C2CCCNC2)cc1 (centres undefined) | –
C[C@@H]1CN([C@@H](C)CO)S(=O)(=O)c2ccc(-c3cccc(C#N)c3)cc2O[C@H]1CN(C)C(=O)c1ccccc1 | -99
CN1C(=O)c2cc(NC(=O)NCc3ccccc3)ccc2OC[C@H]2O[C@H](CC(=O)NCC3CCCCC3)CC[C@@H]21 | –
SMILES | Tg IFNy HTS
CC(C)CN1CCCC2(CCN(c3cnccn3)CC2)C1 | –
CCCCOC(=O)c1ccc(NC(=O)Nc2ccc(Cl)c(Cl)c2)cc1 | –
CC(C)NC(=O)Cn1ncc2c(N3CCCCC3)ncnc21 | –
Cc1noc(C)c1-n1sc(=O)n(-c2ccc(F)cc2)c1=O | –
Cc1ccc(CN2Cc3ccnn3CC(COc3cccnc3)C2)o1 (centres undefined) | –
Cc1oc(-c2ccccc2)nc1Cc1noc(COc2ccccc2)n1 | –
O=C(NC1CC(=O)N(c2ccc(F)cc2)C1)c1cc(COc2ccccc2F)on1 (centres undefined) | –
CCOc1ccc(NC(=O)C2=C(C)C(=O)OC23CCN(CC)CC3)cc1 | –
CN1C(=O)c2cc(NC(=O)Nc3cccc(C#N)c3)ccc2OC[C@H]2O[C@@H](CC(=O)NCc3ccc(Cl)cc3)CC[C@@H]21 | –
Cc1cccc(-c2nc(Cc3noc(-c4ccncc4)n3)c(C)o2)c1 | –
Cc1ccc(=O)n(CC(=O)N2CCC(c3ccc(C(=O)NC4CCCC4)cn3)CC2)n1 | –
Cc1c(NC(=O)c2cc3nc(-c4ccccc4)cc(C)n3n2)c(=O)n(-c2ccccc2)n1C | -86.3
O=C(CC1CCc2ccccc21)NCc1cnn2ccccc12 (centres undefined) | –
CC(C)c1cc(NC(=O)c2cccc(CN3CC=CCC3)c2)n(C)n1 | –
COCC(=O)O[C@]1(CCN(C)CCCc2nc3ccccc3[nH]2)CCc2cc(F)ccc2[C@@H]1C(C)C | -72.1
Cc1ccc(N2CC3(CCN(C(=O)Nc4ccc(F)cc4)C3)CC2=O)cc1 (centres undefined) | –
Cc1ccc(CS(=O)(=O)N2CCC(N(C)C)CC2C(=O)O)cc1 (centres undefined) | –
Cc1ccc2nc(COCC(=O)Nc3ncc(Cc4ccccc4)s3)[nH]c2c1 | –
Cc1csc(NC(=O)CN2CCC(c3ccc(F)cc3)CC2)n1 | –
CN(C)CCNC(=O)c1cc2cc(S(=O)(=O)N(C)C)ccc2n1Cc1ccncc1 | –
Cc1ccc(NC(=O)C(=O)NCCc2csc(-c3cccc(F)c3)n2)cc1Cl | –
CCn1ccc(-c2c(-c3ccccc3)ncn2Cc2cccnc2-n2cncn2)n1 | –
Cc1ccc(CNC(=O)Cn2ncc3c(N4CCCCCC4)ncnc32)cc1 | –
CO[C@@H]1CN(C)C(=O)c2cc(NC(=O)c3cnccn3)ccc2OC[C@H](C)NC[C@@H]1C | –
NCC1Cc2cc(-c3ccccc3OCCn3ccnc3)cc(Cl)c2O1 (centres undefined) | -81
O=C(Cc1cccc(F)c1)N1CCc2ncnc(C3CC3)c2CC1 | –
Cc1nc2[nH]nc(C)n2c(=O)c1CC(=O)Nc1ncc(Cc2ccccc2F)s1 | –
CC(=O)N1C[C@@H]2C3(CCN(C(=O)Nc4ccccc4)CC3)CC[C@]2(C(=O)N2CCCC2)C1 | –
COC(=O)c1ccc(N2CCN(C)CC2)c(NC(=O)c2ccco2)c1 | –
